# Bioassay records from PubChem.
# D2 ag-1 – activates the human D2 dopamine receptor | P14416 | DiscoveRx PathHunter D2 beta-arrestin, luminescence, 90 min; 100% = 57 uM dopamine signal | activation, % (concentration not given with the values) | hit rate 0.084% among 360,000 | AID 624465; in the data active = activation above about 40%
# Target sequence (P14416 whole entry, looked up): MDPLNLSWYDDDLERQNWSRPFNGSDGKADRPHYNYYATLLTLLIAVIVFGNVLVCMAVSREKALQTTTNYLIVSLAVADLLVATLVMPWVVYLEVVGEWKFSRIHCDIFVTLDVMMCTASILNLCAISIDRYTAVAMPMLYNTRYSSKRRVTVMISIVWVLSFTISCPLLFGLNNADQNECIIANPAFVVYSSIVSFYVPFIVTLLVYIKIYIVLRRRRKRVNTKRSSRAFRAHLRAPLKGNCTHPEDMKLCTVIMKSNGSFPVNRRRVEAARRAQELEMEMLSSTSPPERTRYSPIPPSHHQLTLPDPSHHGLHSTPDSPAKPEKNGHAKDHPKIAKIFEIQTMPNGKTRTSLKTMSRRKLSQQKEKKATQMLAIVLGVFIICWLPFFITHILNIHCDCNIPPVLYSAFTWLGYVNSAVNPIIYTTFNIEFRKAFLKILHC
#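 DiscoveRx PathHunter D2 beta-arrestin cells (2,100/well) attached overnight, then compound-stimulated 90 min at 37 C in HBSS/10 mM HEPES/0.1% Tween-20 buffer; beta-galactosidase complementation read by luminescence after 1 h at ambient temperature. Dopamine 57 uM final (EC100) as control.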
# D2 antag – antagonists of human D2 dopamine receptor; P14416; inhibition, % at 10 µM; HEK293 TREx D2 cells, calcium flux, dopamine EC80; hit rate 2% among 340,000; in the data active = inhibition above about 30%; inactive = below that, where a call was filed; note: 0% is about no effect
#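 Measurement of antagonist activity uses fluorescent calcium dye in inducible HEK293 T-REx D2 cells: 10 s baseline, compound addition with 180 s read, EC80 dopamine addition with a further 180 s read.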
# D2 PAM-1 – positive allosteric modulators of human D2 dopamine receptor; P14416; HEK293 T-REx D2, calcium flux, EC20 dopamine potentiation; potentiation, % at 10 µM; hit rate 0.34% among 340,000; AID 485347;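 active = potentiation over 3 SD above the plate norm, cut at about 30% in these data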; note: 0% is about no effect
#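 Primary screen. Calcium kinetics in induced HEK293 T-REx D2 cells: compound pre-addition 180 s, EC20 dopamine, 180 s more.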
# D2 ag-2 – activates the human D2 dopamine receptor | HEK293 T-REx D2 cells, calcium flux agonist mode | activation, % at 2 µM | hit rate 0.53% among 340,000;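 active = activation over 3 SD above normal in the single-dose calcium agonist read, cut at about 30% in these data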; note: 0% is about no effect
#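 Agonism is scored from calcium flux in a force-coupled, inducible HEK293 cell line expressing D2, read kinetically for 180 s after compound addition against dopamine controls.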
# D2 PAM-2 – potentiates the human D2 dopamine receptor allosterically. DiscoveRx D2 beta-arrestin cells, luminescence, 90 min; 100% = 57 uM dopamine signal. potentiation, % (no concentration beside the values). hit rate 0.23% among 360,000. AID 624464; in the data active = potentiation above about 50%
#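 PathHunter beta-arrestin assay in DiscoveRx D2 cells. Compounds were added with an EC20 of dopamine (50 nM final) for 90 min at 37 deg C. Luminescence was read 1 h after detection reagent, with 57 uM dopamine as the EC100 control.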
# Starred values were filed as active, the others as inactive; ? = inconclusive; · = no result given. Only some compounds are listed: those with a hit (about 2.4% of all), similar ones and a draw of the others.
SMILES,D2 ag-1,D2 antag,D2 PAM-1,D2 ag-2,D2 PAM-2
CCCCn1c(N)c(N(CCOC)C(=O)CC2CCCCC2)c(=O)[nH]c1=O,-5.6,·,·,·,-19.2
CC(=O)c1cc(-c2ccccc2)n(CCC(=O)NC(C)c2ccccc2)c1C (stereo not given),·,·,5.6,1.0,·
Nc1nnc(SCC(=O)Nc2ccccc2C(F)(F)F)s1,·,·,8.2,-1.9,·
Cc1sc2ncnc(OCC(=O)N3CC(=O)Nc4ccccc43)c2c1C,-1.6,-1.2,31.5*,-0.7,-8.3
COc1ccc(S(=O)(=O)N2CCC(C(=O)Nc3ccc(Oc4ccccc4)cc3)CC2)cc1,·,·,8.4,-1.3,·
Cc1ccc2onc(CNC(=O)N(C)Cc3ccccc3)c2c1,·,·,-3.3,-0.2,·
COc1ccc(NC(=O)CCCN2C(=O)C3C4C=CC(C4)C3C2=O)c(OC)c1 (stereo not given),-2.0,35.3*,16.9,-0.2,5.2
CC(=O)N1c2ccc(S(=O)(=O)N3CCCCCC3)cc2CC1C(=O)NCc1cccc(C)c1 (stereo not given),·,·,0.9,-3.1,·
CC1Sc2ccc(S(=O)(=O)CCC(=O)Nc3ccc(C(C)C)cc3)cc2NC1=O (stereo not given),2.9,52.1*,16.6,0.5,5.2
CC(C)(C)C1CCC(OCC(O)CN2CCCC2)CC1 (stereo not given),-6.6,-8.1,12.5,-0.5,2.2
Cn1c(CN2CCN(c3ccccc3NS(C)(=O)=O)CC2)nc2ccccc21,-4.1,32.5*,-18.1,0.6,-23.6
O=S(=O)(c1cc(Cl)cc(Cl)c1)N1CCCC1c1nc2ccccc2s1 (stereo not given),-1.0,-0.3,43.3*,0.7,-0.8
O=C1CCCN1c1ncc(S(=O)(=O)c2ccc([N+](=O)[O-])cc2)s1,?,-12.1,4.7,0.6,54.0*
COc1nc(OC)nc(N2CCCCCC2)n1,0.1,33.0*,3.5,-1.1,-4.2
CCCn1nnnc1NCc1ccc(C(C)C)cc1,-1.1,33.9*,1.0,-0.8,-36.9
O=C(COC(=O)c1ccccc1-c1nc2ccccc2s1)NC1CCS(=O)(=O)C1 (stereo not given),0.8,32.3*,-2.8,0.1,-15.3
COc1ccc(F)cc1CN1CCN(c2cc(C)nc3c4c(C)cc(C)nc4nn23)CC1,·,-11.9,-10.3,-0.1,·
CCn1c(=O)cc(OCC(=O)NCCCN2CC(C)CC(C)C2)c2ccccc21 (stereo not given),-1.6,58.0*,-17.8,-0.4,-26.2
COc1cc(C(=O)NC2CC3CCCC(C2)N3Cc2ccccc2)cc(OC)c1OC (stereo not given),-2.1,83.7*,-31.9,-0.8,-7.3
CCc1cc(C(=O)OC)c(NC(=O)CC2SC(=NC)N(C)C2=O)s1 (stereo not given),1.7,63.4*,-5.9,-0.3,3.9
c1ccc(-c2cc3nc(NCC4CC4)nc(NCC4CCCCC4)c3s2)cc1,40.9*,·,·,·,-36.2
COc1ccc(-c2nc3scc(CCNS(=O)(=O)c4cccc(C(C)=O)c4)n3n2)cc1,·,·,13.0,0.6,·
CCC12CCCN3CCc4c(n(c5ccccc45)C(O)(C(=O)OC)C1)C32 (stereo not given),5.3,51.0*,-30.0,0.5,-6.4
Cn1c(SCC(=O)Nc2ccc3c(c2)OCCO3)nnc1-c1ccccn1,0.1,-12.5,6.0,-0.2,2.8
O=C(CSCc1ccc(Cl)cc1)NN=C1CCCC1,2.1,-7.7,14.6,0.2,-12.8
Cc1ccc(-c2c[n+](CC(=O)Nc3c(C)cccc3C)c3n2CCC3)cc1,-6.0,0.1,-13.0,0.7,-18.7
COc1ccc(CCNCc2ccc3c(c2)n(C)c(=O)n3C)cc1OC,·,·,-16.8,·,·
O=c1oc2ccccc2cc1-c1cn2cc(Cc3ccccc3F)sc2n1,·,·,·,1.0,·
Cc1ccc(OCc2ccoc2C(=O)O)cc1C,-0.7,30.2*,-4.6,-0.8,-5.1
CCN1CCN(CCC(=O)Nc2ccc3c(c2)OCO3)CC1,1.5,-0.4,-7.2,-0.1,-4.1
